The first experiment deals with MOBKL1B. Kind of experiment: pooled miR-30 sensor sort-seq; sequence = guide strand. Particulars: shRNA.
In turn, TTTAATATTAGTACCATCTGCC showed a sensor-assay potency score (higher = more potent) of 0.311.

For the sequence TTTTAATATTAGTACCATCTGC, the sensor-assay potency score (higher = more potent) was -0.715.

The sequence TTCATCATCAAGCTGATCTTGA gave a sensor-assay potency score (higher = more potent) of 0.57.

TAAAAGAATAAAACCAATCTGA yielded a sensor-assay potency score (higher = more potent) of -0.367.

AATATTAGTACCATCTGCCCAG yielded a sensor-assay potency score (higher = more potent) of 0.0511.

Consider TTTTGGTGCAGAACATTTGATT, for which the sensor-assay potency score (higher = more potent) is -0.935.

TTAATTCTTGAAGAGGTGCCAG came in with a sensor-assay potency score (higher = more potent) of -0.419.

On to AAGAGTTTCATCATCAAGCTGA, for which the sensor-assay potency score (higher = more potent) came out at 0.471.

For the sequence TTGAATGTTTTAGAAGAGCGGC, the sensor-assay potency score (higher = more potent) is -0.634.

A further experiment addresses MOCS3. The description is as above. Particulars: shRNA.
Take TAGCGCAGAATCTCATCTCGGG: the sensor-assay potency score (higher = more potent) is -0.0421.

In turn, TTGAGCTGCTGATAAGGACTGG displayed a sensor-assay potency score (higher = more potent) of -0.00969.

As for TTAGAAAGCATTTTGACTGGGG, the sensor-assay potency score (higher = more potent) came to 0.772.

Consider TTGGTCACTGTCTCCGCTGGGG, for which the sensor-assay potency score (higher = more potent) was -0.474.

On to TATTATGGCAATCCACATCTTT, for which the sensor-assay potency score (higher = more potent) was -0.453.

TTTGCAAATCACATAAATGGGG had a sensor-assay potency score (higher = more potent) of -0.854.

TAGTCGGTGACAGAAACACGCT yielded a sensor-assay potency score (higher = more potent) of -0.908.

AACAAGTGTATCTTTGAGGTAT gave a sensor-assay potency score (higher = more potent) of 0.286.

The sequence TTTCTGTGAGTCATTTCCCAGT displayed a sensor-assay potency score (higher = more potent) of -0.966.

As to TCAAAGAGCAACAAGCTGCCAC, the sensor-assay potency score (higher = more potent) was -0.221.

Consider TTAAAGGGTCTAACTCTTGAGC, for which the sensor-assay potency score (higher = more potent) was -0.607.

The sequence TTGCAAATCACATAAATGGGGA yielded a sensor-assay potency score (higher = more potent) of -0.379.

The next experiment has as its target MOGAT1. The experiment is described as above. To be noted: shRNA.
TAACTCCTCAATCTGCTCCTGG: the sensor-assay potency score (higher = more potent) is -0.332.

As for TATAGTTGTGACTTGGATCCAA, the sensor-assay potency score (higher = more potent) came out at 0.757.

As to TTGATCCAGCTGGATCTCCTGC, the sensor-assay potency score (higher = more potent) was -0.998.

Consider TTACCATGTAGGACACACTTTT, for which the sensor-assay potency score (higher = more potent) was -0.495.

The sequence TATAGGTCTGATGTAACTCCTC had a sensor-assay potency score (higher = more potent) of -0.267.

As for TAGGACACACTTTTCTTGGAAA, the sensor-assay potency score (higher = more potent) was -0.902.

The sequence ATGAATTGGAAAATAGTCCTTA came in with a sensor-assay potency score (higher = more potent) of 0.9.

Turning to TTCTGAACAGTTCTAATCCATG, the sensor-assay potency score (higher = more potent) is -1.47.

In the case of TTCTAATCCATGATCCTTCAGG, the sensor-assay potency score (higher = more potent) is -0.32.

The sequence TTGTACTGAAAAACTCCCCTGG displayed a sensor-assay potency score (higher = more potent) of 0.595.

Sequence TTTAACAAATCCTTTCCGCTGG returned a sensor-assay potency score (higher = more potent) of -0.0523.

As to TTTCTTGGAAACTGAAACCAGC, the sensor-assay potency score (higher = more potent) is -0.444.

The target of another experiment is MON2. Described as above. To be noted: shRNA.
Regarding TAGAAAATCTGTCACAACCAAC, the sensor-assay potency score (higher = more potent) was -1.49.

Sequence TAGTCGAAAACAAAGAACGATT came in with a sensor-assay potency score (higher = more potent) of -1.16.

Consider TTGTTCTATAATATCTCTGTGT, for which the sensor-assay potency score (higher = more potent) was -0.519.

TTGAATAGAGAGATTATCTGGA displayed a sensor-assay potency score (higher = more potent) of 0.727.

The sequence TTGGACATCTCCTTTAACGGGT came in with a sensor-assay potency score (higher = more potent) of -0.305.

On to TATTTGACCAACAAATTCCTTA, for which the sensor-assay potency score (higher = more potent) was -0.301.

The sequence AAAAACAACAGTAACAACTTGT had a sensor-assay potency score (higher = more potent) of 0.77.

The values above are taken from the OligoGym collection.
Further: reference of the scale not given here.
